Measured values published in PubChem BioAssay (NCI).
About 83,000 compounds went through this panel and 20% of them were active in at least one assay; those are over-represented in the sample as a whole.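 Treatment: one concentration, 48 hours, 96-well format. Scoring: percent growth, with anything below 10 considered active.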 Values without a mark were called inactive. Activity calls are given as the source filed them.

Key:
Experiment in all cases: NCI-60 one-dose screen, 48 h (100 = growth as untreated, 0 = no growth, -100 = all killed)
K-562 leukemia = conditions: 10 µM unless noted
MALME-3M melanoma = conditions: 10 µM unless noted
MDA-MB-231 breast = conditions: 10 µM unless noted
RXF 393 renal = conditions: 10 µM unless noted
SF-268 CNS = conditions: 10 µM unless noted
SF-295 CNS = conditions: 10 µM unless noted
SF-539 CNS = conditions: 10 µM unless noted
UACC-257 melanoma = conditions: 10 µM unless noted
M14 melanoma = conditions: 10 µM unless noted
HCT-15 colon = conditions: 10 µM unless noted
SNB-75 CNS = conditions: 10 µM unless noted
SNB-19 CNS = conditions: 10 µM unless noted
U251 CNS = conditions: 10 µM unless noted
PC-3 prostate = conditions: 10 µM unless noted
SK-MEL-5 melanoma = conditions: 10 µM unless noted
UACC-62 melanoma = conditions: 10 µM unless noted
LOX IMVI melanoma = conditions: 10 µM unless noted
SK-MEL-28 melanoma = conditions: 10 µM
SK-MEL-2 melanoma = conditions: 10 µM unless noted
HT29 colon = conditions: 10 µM unless noted

Row | SMILES | growth (K-562 leukemia) | growth (MALME-3M melanoma) | growth (MDA-MB-231 breast) | growth (RXF 393 renal) | growth (SF-268 CNS) | growth (SF-295 CNS) | growth (SF-539 CNS) | growth (UACC-257 melanoma) | growth (M14 melanoma) | growth (HCT-15 colon) | growth (SNB-75 CNS) | growth (SNB-19 CNS) [%] | growth (U251 CNS) | growth (PC-3 prostate) | growth (SK-MEL-5 melanoma) | growth (UACC-62 melanoma) | growth (LOX IMVI melanoma) | growth (SK-MEL-28 melanoma) | growth (SK-MEL-2 melanoma) | growth (HT29 colon)
1 | O=C(NCc1ccco1)C1CN(c2ccc(Cl)cc2)N(c2ccc(Cl)cc2)C1=O (configuration not stated) | 17.9% | 37.2% | 59.1% | 58.2% | 50.9% | 30.1% | 49.4% | 69.1% | 32.1% | 28.4% | 16.8% | 54.4 | 33.9% | 27% | 41.8% | 24.4% | 45.9% | 66.2% | 49.2% | –
2 | O=C(Nc1ccc(N2CCNCC2)cn1)c1[nH]ncc1Nc1ncnc2sccc12 | -60.1% (active) | -67.7% (active) | -35.8% (active) | 46.6% | 40.8% | 97.3% | -28.8% (active) | 69.8% | -61.3% (active) | – | 59.5% | 48.7 | -51.1% (active) | 23.7% | 58.2% | 74.7% | -75.1% (active) | -81.4% (active) | 85.7% | 2.95% (active)
3 | COc1ccc(C2C3=C(COC3=O)N(CCO)c3cc4c(cc32)CCC4)cc1OC (configuration not stated) | 14.7% | 42.8% | 24.7% | -42.7% (active) | 49.1% | -2.08% (active) | -20.4% (active) | 43.6% | -18.4% (active) | 21.8% | -28% (active) | – | 20% | 23.4% | 28% | 36.7% | 44% | – | – | –
4 | O=C(Nc1ccc(Cl)cc1)N1CCN(c2ccc3nncn3n2)CC1 | -61.1% (active) | -86.8% (active) | -55.5% (active) | -81.2% (active) | -48.1% (active) | -87.2% (active) | -86.7% (active) | -68.9% (active) | -87.1% (active) | 0.448% (active) | -68.9% (active) | 80.3 | -74.7% (active) | 16.4% | -98.4% (active) | -88.3% (active) | – | -95.5% (active) | 22% | –
5 | COc1cc(C(=O)Nc2ccc(-c3nc4ccccc4[nH]3)cc2)cc(OC)c1OC | 15.2% | 81.3% | 61.4% | 28% | 55.4% | 9.85% (active) | 34.7% | 78.1% | 43.5% | – | 42.9% | 53.8 | 25% | 52.5% | 65.7% | 47.2% | 36% | 50% | 105% | 14.8%
6 | Nc1ccn(C2O[C@H](CO)[C@@H](O)[C@H]2O)c(=O)n1 (some centres not stated) | 74.3% | 109% | 82.8% | 50.1% | 86.2% | 58.5% | 73.1% | 90.1% | 107% | – | 76.9% | 101 | 48.9% | 85.6% | 89.9% | 95.9% | 75.5% | 76.4% | 110% | 106%
7 | NCCNc1nc2ccccc2c2c(=O)c3cc(F)cc(Cl)c3sc12 | -62.7% (active) | 89.6% | -79.2% (active) | 67% | -42.4% (active) | 98.2% | 58.6% | 103% | -76.6% (active) | – | 44.6% | 81.4 | -84.3% (active) | -70.4% (active) | 85.5% | 44.8% | -92.1% (active) | -89.8% (active) | 99.1% | -64.3% (active)
8 | Nc1ncnc(N)c1NC(=O)c1ccc(OCc2ccccc2)cc1 | 105% | 102% | 104% | 107% | 104% | 103% | 95.5% | 104% | 108% | 99.5% | 110% | 103 | 102% | 106% | 102% | 99% | 110% | 117% | 93.1% | –
9 | O=C1NC(=O)C(=Cc2cn(Cc3cn(Cc4ccc(Cl)cc4Cl)nn3)c3ccccc23)C(=O)N1 | 75.5% | 91.5% | 81.9% | 85.2% | 84.8% | 89.6% | 93% | 95.8% | 96.8% | – | 75.4% | 88.5 | 91% | 89.6% | 69.5% | 67.6% | 80.1% | 107% | 79.3% | 111%
10 | COc1cc(NC(=O)CCSc2nc3ccccc3c(=O)n2Cc2ccccc2)cc(OC)c1OC | 81.2% | 82% | 64.9% | 92.3% | 81.9% | 75.3% | 72.9% | 89.5% | 94.7% | 92.5% | 55.7% | 84.9 | 91.6% | 66.9% | 87.4% | 64.8% | 82% | 102% | 84.4% | –
11 | COc1ccc(C)c2sc(N(Cc3cccnc3)C(=O)c3ccc(C#N)cc3)nc12 | 4.61% (active) | -15.2% (active) | -4% (active) | -31% (active) | 10.9% | -28.9% (active) | -26% (active) | -15.5% (active) | 4.95% (active) | 17.5% | 15.4% | 12.4 | 1.87% (active) | 16% | -62.2% (active) | -33.3% (active) | -7.23% (active) | 15.9% | 13.1% | –
12 | COc1ccc(/C=C2/SC(=O)N(CC(=O)N3CCN(c4cc5c(cc4F)c(=O)c(C(=O)O)cn5C4CC4)CC3)C2=O)cc1 | 110% | 98.5% | 103% | 117% | 101% | 101% | 91.1% | 91.9% | 103% | 109% | 86.4% | 101 | 101% | 104% | 101% | 97.3% | 93.9% | 107% | 108% | –
13 | O=c1oc2ccc(I)cc2c(=O)n1-c1ccc(F)cc1F | 7.26% (active) | -21% (active) | 33.3% | 11.1% | 9.2% (active) | 3.91% (active) | 13.7% | -4.46% (active) | 21% | 15.6% | -13.4% (active) | 14.7 | 8.66% (active) | 3.58% (active) | – | – | – | 18.9% | -17.3% (active) | –
14 | O=C1NC(=S)NC(=O)C1=Cc1cn(Cc2cn(Cc3cccc4ccccc34)nn2)c2ccccc12 | 121% | 86.5% | 87.6% | 84.6% | 95.4% | 98.4% | 96.3% | 103% | 95% | – | 79.4% | 97.9 | 102% | 93.9% | 93.9% | 88.3% | 91.1% | 103% | 114% | 114%
15 | Cc1sc2ncn(CC(=O)Nc3ccc(S(N)(=O)=O)cc3)c(=O)c2c1C | 103% | 102% | 102% | 114% | 97.9% | 104% | 96% | 97.7% | 114% | 102% | 86.1% | 98.5 | 100% | 101% | 99.3% | 96.5% | 99% | 110% | 106% | –
16 | Cc1c(C(=O)OCCO)cc(-c2ccc(Cl)cc2)n1-c1ccc(Cl)cc1Cl | 33% | 76.2% | 74.2% | 62.8% | 70.4% | 75.3% | 77.5% | 82% | 55.6% | – | 82.3% | 90.6 | 77.7% | 70.4% | 67.1% | 54.5% | 65.1% | 70.8% | 95.9% | 74.6%
